# Several values for one entry are separate records, joined by “and”; a condition that tells them apart may be missing. Identical values can stand only once. About 2,100 (0.53%) of roughly 400,000 compounds were called active. Inconclusive results (about 14%) are left out. The sample holds actives, similar compounds and a random draw of the others, so the mix is not that of the screen. No rule for the calls is given here.
# Molecular target: Ataxin-2 (Homo sapiens) (UniProt Q99700)
# Assay: qHTS for Inhibitors of ATXN expression.
# Assay type: functional
# Ataxin-2 (Homo sapiens), sequence (Q99700 whole entry): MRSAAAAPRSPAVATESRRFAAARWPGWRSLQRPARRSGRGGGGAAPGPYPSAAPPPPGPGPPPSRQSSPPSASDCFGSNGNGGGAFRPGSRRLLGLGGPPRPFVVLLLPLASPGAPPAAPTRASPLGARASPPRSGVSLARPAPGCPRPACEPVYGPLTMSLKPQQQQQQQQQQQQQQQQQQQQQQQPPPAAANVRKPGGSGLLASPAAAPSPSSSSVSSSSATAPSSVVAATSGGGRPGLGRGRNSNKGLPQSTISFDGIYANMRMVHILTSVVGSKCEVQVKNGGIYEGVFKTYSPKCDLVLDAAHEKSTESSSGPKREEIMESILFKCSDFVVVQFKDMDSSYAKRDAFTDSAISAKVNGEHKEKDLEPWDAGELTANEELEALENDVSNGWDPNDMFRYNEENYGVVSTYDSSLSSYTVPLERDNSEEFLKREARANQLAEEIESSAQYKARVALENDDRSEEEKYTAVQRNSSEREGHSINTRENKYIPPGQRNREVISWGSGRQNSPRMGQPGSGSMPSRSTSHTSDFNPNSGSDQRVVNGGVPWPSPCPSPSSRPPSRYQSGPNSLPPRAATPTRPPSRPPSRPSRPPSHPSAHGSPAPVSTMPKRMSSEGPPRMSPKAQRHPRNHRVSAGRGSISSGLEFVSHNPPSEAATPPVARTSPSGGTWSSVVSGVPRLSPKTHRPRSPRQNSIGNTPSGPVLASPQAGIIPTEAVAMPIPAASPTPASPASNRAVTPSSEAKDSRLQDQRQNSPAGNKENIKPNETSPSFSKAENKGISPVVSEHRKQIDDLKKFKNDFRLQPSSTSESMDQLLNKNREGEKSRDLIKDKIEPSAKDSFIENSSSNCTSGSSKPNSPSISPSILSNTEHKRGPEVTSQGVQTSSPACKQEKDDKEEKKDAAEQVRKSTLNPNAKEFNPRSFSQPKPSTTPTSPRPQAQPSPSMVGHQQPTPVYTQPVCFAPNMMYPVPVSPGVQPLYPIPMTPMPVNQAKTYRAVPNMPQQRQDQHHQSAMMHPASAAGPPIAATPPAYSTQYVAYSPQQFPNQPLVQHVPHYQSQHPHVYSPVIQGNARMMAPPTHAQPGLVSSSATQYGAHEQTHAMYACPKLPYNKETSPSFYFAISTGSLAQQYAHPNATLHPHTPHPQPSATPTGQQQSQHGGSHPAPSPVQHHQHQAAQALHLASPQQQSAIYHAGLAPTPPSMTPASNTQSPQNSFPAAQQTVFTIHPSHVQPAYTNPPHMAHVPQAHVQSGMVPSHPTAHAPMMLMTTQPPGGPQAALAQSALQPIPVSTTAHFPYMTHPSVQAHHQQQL
row,Compound,Potency
1,O=S(=O)(Nc1ccc(Cl)cc1)c1ccc(N2CCOCC2)c(NC(=S)NC2CC2)c1,inactive
2,COc1ccc(CNCCC(c2ccc3c(c2)OCO3)c2ccccc2OC)cc1 (centres undefined),22.4 µM (active)
3,O=C1C=CC(=O)N1CCCCCCN1C(=O)C=CC1=O,25.1 µM (active)
4,Fc1ccc2cnc(-c3ccccc3)c(-c3cc(C(F)(F)F)cc(C(F)(F)F)c3)c2c1,35.5 µM (active)
5,Cc1cccn2c(=O)c3cc(C(=O)O)n(C)c3nc12,inactive
6,CCOC(=O)c1sc2nc(C)nc(Nc3ccc(OC)c(OC)c3)c2c1C,inactive
7,Cc1[nH]c2ccccc2c1/C=N/Nc1ccc([N+](=O)[O-])cc1,inactive
8,CC(=O)Oc1ccc2c(c1)Oc1cc(OC(C)=O)ccc1C21OC(=O)c2ccccc21,inactive
9,CCN(CC)c1ccc2c(C)c(Cl)c(=O)oc2c1,inactive
10,COc1cc(/C=C/C(=O)c2ccc(C)cc2)ccc1OCC#N,39.8 µM (active)
11,CCOC(=O)C1(Cc2cccc(F)c2)CCN(Cc2cn(CC)nc2C)CC1,inactive
12,CCCc1ccc(C2Sc3ccccc3NC3=C2C(=O)c2ccccc23)cc1 (centres undefined),31.6 µM (active)
13,Cc1ccc2sc(-c3ccc(NC(=O)/C=C\C(=O)O)cc3)nc2c1,inactive
14,Cc1ccc(C(=O)NCCc2ccccc2)cc1N1CCCC1=O,inactive
15,COc1ccc(CC(N)c2csc(NC(=O)Nc3ccc(C(C)C)cc3)n2)cc1 (centres undefined),39.8 µM (active)
16,Cc1ccc(N2C(=O)/C(=C\Nn3cnnc3)c3ccccc3C2=O)cc1,inactive
17,COc1cccc(C2NC(=O)CCC2[N+](=O)[O-])c1 (centres undefined),inactive
18,COc1ccc(-c2nc3ccc(C(=O)NCC(OC)OC)cc3nc2-c2ccc(OC)cc2)cc1,inactive
19,O=C(Cn1ncc2c1-c1ccccc1OC2)Nc1ccc(Cl)cn1,inactive
20,O=C(CCC1CCCCC1)Nc1nncs1,inactive
21,Cc1cc(C)c2c(N)c(C(=O)NN3CC(=O)N(c4cccc(Cl)c4)CC3=O)sc2n1,inactive
22,COc1ccc(CCNC(=O)CSc2nnnn2C)cc1OC,inactive
23,Cc1cc(-c2ccnc(-n3ncc(C(=O)NC(C)(C)CO)c3C3CC3)n2)c(C)s1,inactive
24,COc1cccc(C(=O)NCCn2ccc3ccccc32)c1,inactive
25,O=C(Nc1ccc2nc3n(c(=O)c2c1)CCCC3)c1cc([N+](=O)[O-])ccc1F,22.4 µM (active)

row,Compound,Potency
1,CCCCCc1c(-c2ccc(Cl)cc2)ncn1CCc1ccccc1OC,39.8 µM (active)
2,CCOCCCN=C(S)NCCNc1nc2ccc(C)cc2cc1C#N,inactive
3,COC(=O)c1ccc(COc2cccn3c(N(C)C(=O)CCC4CCCC4)c(C)nc23)cc1,35.5 µM (active)
4,CC(C)c1cccc(-c2csc(C(O)c3ccc(F)c(F)c3)n2)c1 (centres undefined),39.8 µM (active)
5,Cc1nonc1NC(=O)CSc1nc2ccccc2cc1C#N,inactive
6,CCCCN(CCCC)C(=O)c1cc2c(=O)n3cccc(C)c3nc2s1,inactive
7,CC(=O)Nc1sc(/C(C#N)=C\c2cccc(Cl)c2)nc1-c1ccc(C)cc1,inactive
8,COc1cc(CCN=Cc2cc(Cl)cc(Cl)c2O)c([N+](=O)[O-])cc1OC,inactive
9,CCOC(=O)N1CCN(S(=O)(=O)N2CCCC(C(=O)NCCc3ccc(Cl)cc3)C2)CC1 (centres undefined),inactive
10,CN1C(=O)c2cccc(NCCCN3C(=O)c4ccccc4C3=O)c2C1=O,inactive
11,COc1ccc(/C=N/NC(=O)c2c(C)nc3ccc(Cl)cn23)cc1OC,inactive
12,O=C(N=Nc1c(O)[nH]c2ccc(Br)cc12)c1ccccc1-n1cccc1,17.8 µM (active)
13,Nc1ccccc1SC(CC(=O)c1ccccc1)c1cccc([N+](=O)[O-])c1 (centres undefined),2.82 µM (active)
14,O=C(Nc1ccccc1)NN(C(=O)CCl)c1ccccc1,22.4 µM (active)
15,Cc1ccc(C)c(-n2c(N)c(C#N)c3nc4ccccc4nc32)c1,inactive
16,CCOc1ccc(/C=C/c2nc(C#N)c(NCCCOC)o2)cc1,inactive
17,CN1CCN(Cc2nc3ccccc3c(=O)n2Cc2nc(-c3ccc4ccccc4c3)cs2)CC1,39.8 µM (active) and 25.1 µM (active)
18,O=C(NCc1ccc(F)cc1)c1ccc(CS(=O)(=O)c2ccc(Br)cc2)o1,inactive
19,Nc1nc(Cl)cc(=O)n1Cc1ccc(Cl)cc1,inactive
20,CCOc1ccc(CCNC(=O)c2cccc(NC3=NC4CS(=O)(=O)CC4S3)c2)cc1 (centres undefined),inactive
21,O=C(C[C@H]1C[C@H](C(=O)N2CCOCC2)[C@@]2(CCC3CCCC3)c3[nH]c4cc(-c5ccco5)ccc4c3CCN2C1=O)NCCc1ccccn1,35.5 µM (active)
22,O=C1C(Br)=Cc2cccc3cccc1c23,inactive
23,C#CC(=O)N(c1ccc(OC)c(OC)c1)C(C(=O)NC1CCCC1)c1cccs1 (centres undefined),25.1 µM (active)
24,CC1(C(=O)OCC(=O)Nc2cc(S(=O)(=O)N3CCOCC3)ccc2Cl)CC1(Cl)Cl (centres undefined),inactive

# — ChEMBL document CHEMBL1201862, “PubChem BioAssay data set” (2004)
